# According to PubChem BioAssay (NCATS):
# Experiment: qHTS profiling of the MIPE4 collection as inhibitors of Plasmodium falciparum (HB3) proliferation (AID 743347);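 also: plate controls were DMSO vehicle wells for no effect and artemisinin wells for full effect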
# Conditions: P. falciparum HB3 in erythrocytes, SYBR Green DNA, 72 h; at 28.5 µM (top of the series) unless noted
# Summary of the method: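 Erythrocytes infected with P. falciparum (0.3% parasitemia, 2.5% hematocrit) incubated with compounds 72 h at 37 C, 5% CO2. Lysis with saponin/Triton buffer containing SYBR Green I, overnight at room temperature in the dark; DNA fluorescence (485/535 nm) normalised to 0.29 uM artemisinin and DMSO.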
row,SMILES,"growth, % of control"
1,N=C(N)c1ccc2cc(OC(=O)c3ccc(N=C(N)N)cc3)ccc2c1,12.8%
2,CNC[C@H](O)c1ccc(O)c(O)c1,78% [at 57.5 µM]
3,O=C(NOCC1CC1)c1ccc(F)c(F)c1Nc1ccc(I)cc1Cl,63.7%
4,CCC[C@@H]1C[C@@H](C(=O)N[C@@H]([C@H]2O[C@H](SC)[C@H](O)[C@@H](O)[C@H]2O)[C@@H](C)O)N(C)C1,66.3%
5,CN(C)C(=O)COC(=O)Cc1ccc(OC(=O)c2ccc(N=C(N)N)cc2)cc1,101%
6,CC1(C)NC(=O)N(c2ccc([N+](=O)[O-])c(C(F)(F)F)c2)C1=O,91%
7,Cc1cc(C2CCCCC2)n(O)c(=O)c1,9.38%
8,COc1ccc(C2(C#N)CCC(C(=O)O)CC2)cc1OC1CCCC1 (stereo not drawn),101%
9,NC(=NCc1ccccc1)NC(=O)c1nc(Cl)c(N)nc1N,98.4%
10,Cn1c(NCCN(CCO)CCCc2ccc([N+](=O)[O-])cc2)cc(=O)n(C)c1=O,9.64%
11,CC(=O)N1CCN(c2ccc(OC[C@H]3CO[C@](Cn4ccnc4)(c4ccc(Cl)cc4Cl)O3)cc2)CC1,6.71%
12,COc1cc2nc(N3CCN(C(=O)C4CCCO4)CC3)nc(N)c2cc1OC (stereo not drawn),11.3%
13,O=c1c(O)c(-c2ccc(O)cc2O)oc2cc(O)cc(O)c12,99.8%
14,O=C(CCc1ccc(O)cc1)c1c(O)cc(O)cc1O,5.58%
15,CC(=O)O[C@H]1C(=O)[C@@]2(C)C([C@H](OC(=O)c3ccccc3)[C@]3(O)C[C@H](OC(=O)[C@H](O)[C@@H](NC(=O)c4ccccc4)c4ccccc4)C(C)=C1C3(C)C)[C@]1(OC(C)=O)CO[C@@H]1C[C@@H]2O (stereo partly drawn),4.22%
16,NCCCCNCCCN,577%
17,CCCc1cc(=O)[nH]c(=S)[nH]1,103%

row,SMILES,"growth, % of control"
1,Cc1cccc(CN2CCN(C(c3ccccc3)c3ccc(Cl)cc3)CC2)c1 (stereo not drawn),9.08%
2,N[C@@H](Cc1cc(I)c(Oc2cc(I)c(O)c(I)c2)c(I)c1)C(=O)O,75.1%
3,COC(=O)N[C@H](C(=O)N[C@@H](Cc1ccccc1)[C@@H](O)CN(Cc1ccc(-c2ccccn2)cc1)NC(=O)[C@@H](NC(=O)OC)C(C)(C)C)C(C)(C)C,9.81%
4,Cc1ccc(S(=O)(=O)NC(=O)NN2CC3CCCC3C2)cc1 (stereo not drawn),7.17%
5,CN(c1nccc(=O)[nH]1)C1CCN(c2nc3ccccc3n2Cc2ccc(F)cc2)CC1,17.5%
6,Cc1cc2cc3c(C)cc(=O)oc3c(C)c2o1,76.7%
7,CN(C)CCCC1(c2ccc(F)cc2)OCc2cc(C#N)ccc21 (stereo not drawn),93%
8,Nc1ncn([C@H]2C[C@H](O)[C@@H](CO)O2)c(=O)n1,81.1%
9,COC(=O)C1=C(C)NC(C)=C(C(=O)OC(C)C)C1c1cccc2nonc12 (stereo not drawn),99.6%
10,CCCCCCCCOc1ccccc1C(=O)Nc1ccc(C(=O)OCC[N+](C)(CC)CC)cc1,8.46%
11,CS(=O)(=O)OCCCCOS(C)(=O)=O,106%
12,Nc1ccc(S(N)(=O)=O)cc1,102%
13,O=C1NC(=O)C(c2ccccc2[N+](=O)[O-])=C1Nc1ccc(O)c(Cl)c1,125%
14,COC(=O)C1=C(C)NC(C)=C(C(=O)OCCCN2CCC(c3ccccc3)(c3ccccc3)CC2)C1c1cccc([N+](=O)[O-])c1 (stereo not drawn),102%
15,OC(CN1CCN(c2cccc(Cl)c2)CC1)C(c1ccccc1)c1ccccc1 (stereo not drawn),47%
16,COc1cc2c(N3CCN(C(=O)Nc4ccc(OC(C)C)cc4)CC3)ncnc2cc1OCCCN1CCCCC1,3.25%
17,CC(=O)NC[C@H]1CN(c2ccc(N3CCOCC3)c(F)c2)C(=O)O1,94.8%

# Experiment: High-throughput drug toxicity screening in the BPDCN cell line Gen2.2 (AID 1224824);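 also: cells exposed to compounds for 48 h before reading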
# Conditions: Gen2.2 BPDCN cells; at 45.8 µM (top of the series) unless noted
# Summary of the method: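 Seed 500 exponentially growing Gen2.2 cells/well; add compounds by pin tool; incubate 48 h, 37 °C, 5% CO2; add CellTiter-Glo, 15 min RT; read luminescence. % activity vs DMSO (100%) and bortezomib (0%).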
row,SMILES,"cell viability, % of control (lower = more cytotoxic)"
1,N=C(N)c1ccc2cc(OC(=O)c3ccc(N=C(N)N)cc3)ccc2c1,175%
2,CNC[C@H](O)c1ccc(O)c(O)c1,50.3% [at 92.2 µM]
3,Nc1nc(OCc2ccccc2)c2[nH]cnc2n1,56%
4,O=C(NOCC1CC1)c1ccc(F)c(F)c1Nc1ccc(I)cc1Cl,6.36%
5,CCC[C@@H]1C[C@@H](C(=O)N[C@@H]([C@H]2O[C@H](SC)[C@H](O)[C@@H](O)[C@H]2O)[C@@H](C)O)N(C)C1,191%
6,CN(C)C(=O)COC(=O)Cc1ccc(OC(=O)c2ccc(N=C(N)N)cc2)cc1,129%
7,CC1(C)NC(=O)N(c2ccc([N+](=O)[O-])c(C(F)(F)F)c2)C1=O,204%
8,Cc1cc(C2CCCCC2)n(O)c(=O)c1,17%
9,CCCCN(CCCC)CCC(O)c1cc2c(Cl)cc(Cl)cc2c2cc(C(F)(F)F)ccc12 (stereo not drawn),34.8%
10,COc1ccc(C2(C#N)CCC(C(=O)O)CC2)cc1OC1CCCC1 (stereo not drawn),129%
11,NC(=NCc1ccccc1)NC(=O)c1nc(Cl)c(N)nc1N,130%
12,Cn1c(NCCN(CCO)CCCc2ccc([N+](=O)[O-])cc2)cc(=O)n(C)c1=O,108%
13,CC(=O)N1CCN(c2ccc(OC[C@H]3CO[C@](Cn4ccnc4)(c4ccc(Cl)cc4Cl)O3)cc2)CC1,64.7%
14,COc1cc2nc(N3CCN(C(=O)C4CCCO4)CC3)nc(N)c2cc1OC (stereo not drawn),151%
15,O=c1c(O)c(-c2ccc(O)cc2O)oc2cc(O)cc(O)c12,74.1%
16,O=C(CCc1ccc(O)cc1)c1c(O)cc(O)cc1O,141%
17,CC(=O)O[C@H]1C(=O)[C@@]2(C)C([C@H](OC(=O)c3ccccc3)[C@]3(O)C[C@H](OC(=O)[C@H](O)[C@@H](NC(=O)c4ccccc4)c4ccccc4)C(C)=C1C3(C)C)[C@]1(OC(C)=O)CO[C@@H]1C[C@@H]2O (stereo partly drawn),17%
18,Cc1ccc(Nc2nccc(N(C)c3ccc4c(C)n(C)nc4c3)n2)cc1S(N)(=O)=O,355%
19,NCCCCNCCCN,3.46%
20,CCCc1cc(=O)[nH]c(=S)[nH]1,62.4%

row,SMILES,"cell viability, % of control (lower = more cytotoxic)"
1,Cc1cccc(CN2CCN(C(c3ccccc3)c3ccc(Cl)cc3)CC2)c1 (stereo not drawn),156%
2,N[C@@H](Cc1cc(I)c(Oc2cc(I)c(O)c(I)c2)c(I)c1)C(=O)O,163%
3,COC(=O)N[C@H](C(=O)N[C@@H](Cc1ccccc1)[C@@H](O)CN(Cc1ccc(-c2ccccn2)cc1)NC(=O)[C@@H](NC(=O)OC)C(C)(C)C)C(C)(C)C,159%
4,Cc1ccc(S(=O)(=O)NC(=O)NN2CC3CCCC3C2)cc1 (stereo not drawn),109%
5,CN(c1nccc(=O)[nH]1)C1CCN(c2nc3ccccc3n2Cc2ccc(F)cc2)CC1,107%
6,Cc1cc2cc3c(C)cc(=O)oc3c(C)c2o1,16.3%
7,CN(C)CCCC1(c2ccc(F)cc2)OCc2cc(C#N)ccc21 (stereo not drawn),120%
8,COc1c2occc2cc2ccc(=O)oc12,109%
9,Nc1ncn([C@H]2C[C@H](O)[C@@H](CO)O2)c(=O)n1,125%
10,Cc1nc2n(c(=O)c1CCN1CCC(c3noc4cc(F)ccc34)CC1)CCCC2,80.6%
11,COC(=O)C1=C(C)NC(C)=C(C(=O)OC(C)C)C1c1cccc2nonc12 (stereo not drawn),131%
12,CCCCCCCCOc1ccccc1C(=O)Nc1ccc(C(=O)OCC[N+](C)(CC)CC)cc1,52.3%
13,CS(=O)(=O)OCCCCOS(C)(=O)=O,84.6%
14,Nc1ccc(S(N)(=O)=O)cc1,169%
15,O=C1NC(=O)C(c2ccccc2[N+](=O)[O-])=C1Nc1ccc(O)c(Cl)c1,124%
16,COC(=O)C1=C(C)NC(C)=C(C(=O)OCCCN2CCC(c3ccccc3)(c3ccccc3)CC2)C1c1cccc([N+](=O)[O-])c1 (stereo not drawn),109%
17,OC(CN1CCN(c2cccc(Cl)c2)CC1)C(c1ccccc1)c1ccccc1 (stereo not drawn),319%
18,COc1cc2c(N3CCN(C(=O)Nc4ccc(OC(C)C)cc4)CC3)ncnc2cc1OCCCN1CCCCC1,7.51%
19,CC(=O)NC[C@H]1CN(c2ccc(N3CCOCC3)c(F)c2)C(=O)O1,81.5%
